Compounds without any hit were thinned out: in the full panel of roughly 83,000, 20% have a hit.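 Plates (96-well) were seeded with cells, treated with compound at one concentration, and incubated for 48 hours before percent growth was determined.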 The source made the active and inactive calls.
system: U251 CNS; assay: NCI-60 one-dose screen, 48 h (100 = growth as untreated, 0 = no growth, -100 = all killed); details: 10 µM unless noted
Experimental: Growth inhibition of the U251 human tumor cell line is measured as a screen for anti-cancer activity. Cells are grown in 96 well plates and exposed to the test compound for 48 hours. Compounds are tested at a single concentration, which is 10^-5 M for most compounds. The reported endpoint is percent growth (GI% or GIPRCNT), where numbers from 0 - 100% represent growth inhibition, and numbers from -100% - 0 represent cell death. For example, a value of 40 represents 60% growth inhibition. A value of 0 means no net growth occurred over the course of the experiment. A value of -40 indicates 40% of cells at the beginning of the experiment died by the end of the experiment. A value of -100 means all cells are dead at the end of the experiment.
NCI-60 Human Tumor Cell Lines Screen was performed using the standard one-dose NCI protocol, which is described in more detail at https://dtp.cancer.gov/discovery_development/nci-60/default.htm.
Compounds with GIPRCNT values below 10 were considered active. Activity score was based on GIPRCNT using the following formula: […]
Score is 0 for GIPRCNT values of 100 or above, 50 for GIPRCNT values of 0, and 100 for GIPRCNT values of -100.

Structure (SMILES)	growth
CC(C)=CC(=O)N[C@@H]1CC2CCC3C(CC[C@@]4(C)C3CC[C@@H]4C(C)N(C)C)[C@@]2(C)C[C@@H]1O (stereo not given in full)	56.7% (inactive)
CCCCCCCCn1ccc2cc(NC(=O)Cn3cc(CN4CCOCC4)nn3)ccc21	88.5% (inactive)
CNC(=O)c1cc(Oc2ccc3nc(NC(=O)Nc4ccc(Cl)c(Cl)c4)sc3c2)ccn1	24% (inactive)
CC(=O)c1c(Nc2ccc(F)c(F)c2F)[nH]c2c(F)cc(F)cc2c1=O	0.133% (active)
Clc1nn2c(Cn3cnc4c(NCc5ccccc5)ncnc43)nnc2c2ccccc12	34.5% (inactive)
C=C1C(=O)O[C@H]2[C@H]1CC/C(COC(=O)/C=C\C(=O)NCc1ccc(Cn3c(=O)sn(-c4ccccc4)c3=O)cc1)=C\CC[C@@]1(C)O[C@@H]21	84.3% (inactive)
O=C(Cn1nnc2ccccc21)N/N=C/c1ccccc1F	97.1% (inactive)
COc1cc(/C=C/c2cc(/C=C/c3ccc(O)c(OC)c3)n(C(=O)Nc3ccc(F)cc3)n2)ccc1O	13.4% (inactive)
O=C1/C(=C/c2ccc(C(F)(F)F)cc2)COc2ccc(O)cc21	52.3% (inactive)
COc1cc(C(=O)/C=C/c2c(-c3cccs3)nc3ccccn23)cc(OC)c1OC	1.5% (active)
Cc1cc(C)c(-c2c(O)c(Br)c(-c3c(C)cc(C)c(Br)c3C)c(O)c2Br)c(C)c1Br	19.8% (inactive)
O=C1/C(=C/c2ccccc2[N+](=O)[O-])COc2ccc(O)cc21	7.41% (active)
CCOC(=O)NN1CC(O)=C(c2nc(-c3ccc(Br)cc3)cs2)C1=N	113% (inactive)
N#Cc1c(NC(=O)c2cccs2)[n+]([O-])c2ccc(Cl)cc2[n+]1[O-]	99% (inactive)
O=C(CBr)CN1C(=O)c2ccccc2C1=O	101% (inactive)
CC(O)c1ncc(/C=C2\SC(=S)N(Cc3ccccc3)C2=O)s1 (stereo not given)	87.9% (inactive)
C=CCCC(=O)N1C=CC(=O)[C@H](O)[C@@H]1/C=C/c1ccccc1	33% [100 µM] (inactive)
COc1ccc(/C=C/C(=O)c2ccc(NC(=O)CSc3nnc(-c4cc(-c5ccccc5)nc5ccccc45)n3-c3ccccc3)cc2)cc1	102% (inactive)
COc1ccc(-c2oc(=O)ccc2-c2cc(OC)c(OC)c(OC)c2)cc1O	22.7% (inactive)
COc1ccc(NC(=O)c2sc3nc4c(cc3c2N)CCCC4)cc1	22.6% (inactive)

Structure (SMILES)	growth
O=P(O)(O)OCC1OC(n2cnc3c(NCc4ccccc4)ncnc32)C(O)C1O (stereo not given)	47.3% (inactive)
O=C1CCC(C(=O)NN(c2ccccc2)c2ccccc2)N1 (stereo not given)	103% (inactive)
O=C(Nc1ccccc1)c1sc(-c2ccccc2)cc1O	98.5% (inactive)
Cc1ccc(/C=C(\C#N)C(=O)Nc2ncc(Cc3cc(Cl)ccc3Cl)s2)o1	32.2% (inactive)
O=C1Nc2ccc(F)cc2/C1=N/c1nnc(Sc2ccccc2)s1	91.4% (inactive)
N#CC(C#N)N=Nc1ccc(Cl)cc1Cl	106% (inactive)
O=C(CCCCNC(=O)c1cc(=O)c(O)co1)Nc1ccccc1	92.8% (inactive)
CN1C(=O)N(C)C2C1NC(=S)N2/N=C/C=C/c1ccccc1[N+](=O)[O-] (stereo not given)	20.2% (inactive)
Cc1nn(-c2ccccc2)c(/N=C/N(C)C)c1/C=C/C(=O)c1ccc(Cl)cc1	95.1% (inactive)
CCCn1c(=S)sc2c1nc(C)n1c(Nc3ccccc3)nnc21	60.9% (inactive)
Fc1ccc(CNc2c3ccccc3nc3ccccc23)cc1	25.9% (inactive)
Clc1ccc(-c2nc(-c3c[nH]c4ncccc34)cs2)cc1	16.2% [100 µM] (inactive)
Cc1cc(N2CCN(C)CC2)nc(NCc2cc(Nc3ccnc4cc(Cl)ccc34)ccc2F)n1	-51.3% (active)
CCNCc1ccc(O)c2ncccc12	17.7% (inactive)
COc1ccc(NC(=O)c2sc3nc(C)c(C(O)c4ccccc4)cc3c2N)cc1 (stereo not given)	17.8% (inactive)
CCN(CCO)CC(C)Nc1ccc([N+](=O)[O-])c2sc3ccccc3c(=O)c12 (stereo not given)	26.7% (inactive)
C=CC1(C)C(O[Si](C)(C)C(C)(C)C)CC2C3OC(=O)NC31c1cccc3c1[C@H](C(=O)N3C)C2(C)C (stereo not given in full)	67% (inactive)
O=C(CCCCCCN1CC(=O)N2[C@@H](C3CCCCC3)c3[nH]c4ccccc4c3C[C@H]2C1=O)NO	70.2% (inactive)
CCCC(O)Cn1ncc(C(=O)OCC)c1NC(=O)NCc1cccc(F)c1 (stereo not given)	101% (inactive)
COc1ccccc1-n1c(-c2cc(O)ccc2C)cn2c3c(=O)[nH]c(=O)n(C)c3nc12	83.8% (inactive)

Source: PubChem BioAssay (NCI)
